High-throughput results: PubChem BioAssay, National Center for Advancing Translational Sciences (NCATS)
D2 PAM-1 = potentiates the human D2 dopamine receptor allosterically. 360,000 tested, 0.23% active. AID 624464. potentiation, % (concentration not given with the values). DiscoveRx D2 beta-arrestin cells, luminescence, 90 min; 100% = 57 uM dopamine signal; in the data active means potentiation above about 50%; inconclusive means mostly about 30% to 49%
Target sequence (P14416 whole entry, looked up): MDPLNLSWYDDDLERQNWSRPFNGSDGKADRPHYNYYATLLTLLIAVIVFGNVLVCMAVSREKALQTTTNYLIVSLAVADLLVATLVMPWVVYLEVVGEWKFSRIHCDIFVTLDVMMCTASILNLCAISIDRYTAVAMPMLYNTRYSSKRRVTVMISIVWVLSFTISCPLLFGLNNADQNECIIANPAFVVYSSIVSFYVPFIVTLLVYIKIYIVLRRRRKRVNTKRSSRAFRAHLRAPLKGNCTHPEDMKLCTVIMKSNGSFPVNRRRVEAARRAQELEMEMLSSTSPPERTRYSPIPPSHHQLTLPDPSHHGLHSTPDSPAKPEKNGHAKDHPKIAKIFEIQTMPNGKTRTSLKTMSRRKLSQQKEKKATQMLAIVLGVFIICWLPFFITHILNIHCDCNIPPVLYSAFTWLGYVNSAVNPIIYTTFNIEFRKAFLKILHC
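PathHunter beta-arrestin assay in DiscoveRx D2 cells. Compounds were added with an EC20 of dopamine (50 nM final) for 90 min at 37 deg C. Luminescence was read 1 h after detection reagent, with 57 uM dopamine as the EC100 control.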
D2 PAM-2 = positive allosteric modulators of human D2 dopamine receptor; 340,000 tested, 0.34% active; AID 485347; potentiation, % at 10 µM; HEK293 T-REx D2, calcium flux, EC20 dopamine potentiation; P14416;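 active means potentiation over 3 SD above the plate norm, cut at about 30% in these data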; further: 0% is about no effect
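Using a no-wash calcium dye in inducible, force-coupled HEK293 Trex cells expressing D2, we tracked fluorescence each second for 180 s after compound, then for 180 s after EC20 dopamine to detect augmented signalling.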
D2 ag-1 = human D2 receptor agonism in beta-arrestin assay. P14416. activation, % (concentration not given with the values). DiscoveRx PathHunter D2 beta-arrestin, luminescence, 90 min; 100% = 57 uM dopamine signal. 360,000 tested, 0.084% active; in the data active means activation above about 40%; inconclusive means between about 15% and that limit
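Agonist mode: compounds alone added to overnight-plated D2 PathHunter cells for 90 min at 37 C, with 57 uM final dopamine (EC100) defining full response. Beta-arrestin recruitment detected by chemiluminescent reagent, read after 1 h at ambient temperature.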
D2 ag-2 = agonists of human D2 dopamine receptor; P14416; HEK293 T-REx D2 cells, calcium flux agonist mode; activation, % at 2 µM; 340,000 tested, 0.53% active;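 active means activation over 3 SD above normal in the single-dose calcium agonist read, cut at about 30% in these data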; further: 0% is about no effect
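In this primary screen, compounds producing a positive calcium signal within 180 s of addition to tetracycline-induced, force-coupled HEK293 Trex D2 cells are flagged; cells are dye-loaded with a no-wash calcium kit beforehand.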
D2 antagonist = antagonists of human D2 dopamine receptor | P14416 | HEK293 TREx D2 cells, calcium flux, dopamine EC80 | inhibition, % at 10 µM | 340,000 tested, 2% active; in the data active means inhibition above about 30%; inactive means below that, where a call was filed; further: 0% is about no effect
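Cells plated overnight at 30 C with tetracycline; no-wash calcium dye, 30–90 min RT; 10 s baseline; compound pinned; 180 s read; EC80 dopamine added; another 180 s read.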
Numbers without * were called inactive; ? = inconclusive; . = no result shown. Rows were chosen to be rich in hits. Some 2.4% of all compounds tested hit in one or more screens of this group.

SMILES	D2 PAM-1	D2 PAM-2	D2 ag-1	D2 ag-2	D2 antagonist
COc1nc2ccccc2nc1N1CCN(Cc2ccc3c(c2)OCO3)CC1	-34.4	-26.6	-3.0	-1.2	51.0*
Cc1nn(S(=O)(=O)c2cccc([N+](=O)[O-])c2)c(C)c1Br	62.2*	0.7	12.4	-0.8	2.4
O=C(CN1C(=O)CCc2cc(S(=O)(=O)N3CCCCC3)ccc21)NCc1ccc(Cl)cc1	.	6.5	.	0.9	.
CCCCOc1ccc(CN(C)c2ncnc(N)n2)cc1	-2.7	-4.2	-1.1	0.3	30.7*
CC1CCN(C(=O)CCc2ccc(Oc3cc([N+](=O)[O-])cc([N+](=O)[O-])c3)cc2)CC1	84.2*	.	?	.	.
O=C(NCCOc1ccccc1)c1ccc2c(c1)S(=O)(=O)c1cc(Cl)ccc1C2=O	72.9*	.	7.4	.	.
CCCN(C(=O)Cn1cnc2sc(C)c(S(=O)(=O)N3CCN(c4ncccn4)CC3)c2c1=O)c1cccc(C)c1	.	-2.7	.	1.2	.
COc1ccc(Cl)cc1S(=O)(=O)N1CCN(Cc2ccc3c(c2)OCO3)CC1	-5.8	-7.1	-0.8	-0.1	-0.5
CCN1CCN(C(=O)c2oc(=O)c3ccccc3c2-c2ccc(C)cc2)CC1	-11.0	-24.1	-3.9	-0.7	59.2*
Cc1cn([C@H]2C[C@H](O)[C@@H](/C=C/C(=O)NCCC(c3ccccc3)c3ccccc3)O2)c(=O)[nH]c1=O	-5.7	.	-3.9	.	.
Cc1nc2sc(C(c3ccccc3)N3CCN(C)CC3)c(O)n2n1 (stereo not drawn)	-5.3	0.5	-0.5	-1.3	46.7*
CC(C)N1CCN(Cc2cccs2)CC1CCO (stereo not drawn)	-2.3	.	0.1	.	.
O=C(NC(NNc1ccc([N+](=O)[O-])cc1)(C(F)(F)F)C(F)(F)F)c1ccc(F)cc1	61.2*	7.4	14.3	7.0	3.0
Cc1ccnc2c1ccc1cccnc12	-9.4	-2.6	2.9	0.5	-0.4
Cc1ccc(S(=O)(=O)c2c(C)cc(C)[nH]c2=O)cc1	-5.4	7.7	-3.5	1.0	1.0
O=C(NCc1cccc(CNC(=O)C(=O)NCC2CCCO2)c1)C(=O)NCC1CCCO1 (stereo not drawn)	-2.2	6.8	0.5	0.2	30.0*
CCc1cccc(N=c2c([N+](=O)[O-])nn(-c3ccc4c(c3)OCCO4)n2O)c1	?	-0.1	?	-2.1	6.6
O=C(NC1CCCC1)C1CCC(CNS(=O)(=O)c2ccccc2)CC1 (stereo not drawn)	-6.8	-2.0	-3.5	-0.5	-4.0
CC1CN(S(=O)(=O)c2ccc(F)cc2)CN1C(=O)N1CCOCC1 (stereo not drawn)	-7.7	-9.3	-4.0	-0.5	4.2
Cc1cnc(CN2CCCC(C(=O)c3ccc4c5c(cccc35)CC4)C2)[nH]1 (stereo not drawn)	-16.3	-32.1	-3.5	-1.3	7.5
Cc1ccccc1OCC(=O)OCC(=O)Nc1ccc(Cl)cn1	-4.0	-11.9	-3.2	0.5	30.6*
CCN(CC)S(=O)(=O)c1ccc(C)c(NC(=O)CSc2ncc(C(F)(F)F)cc2Cl)c1	-12.6	-2.6	-6.2	-0.4	-2.7
COc1ccc(CN2CCCC(CO)(Cc3ccc(F)cc3F)C2)cc1 (stereo not drawn)	-12.2	-22.6	-2.2	0.6	42.9*
CS(=O)(=O)N1CCCC(C(=O)NCCCN2CCC(Cc3ccccc3)CC2)C1 (stereo not drawn)	-24.3	-30.1	-1.3	0.7	46.3*
COc1cc(/C=N/N2C(=O)CSC2=S)cc(Br)c1O	-0.2	-4.4	-1.4	10.6	43.6*
SMILES	D2 PAM-1	D2 PAM-2	D2 ag-1	D2 ag-2	D2 antagonist
CCOc1ccc(OCCNC2CCCC2)cc1	-4.7	-3.4	-4.0	-0.1	15.6
Cc1ccc(S(=O)(=O)N2CCOCC2)cc1C(=O)NCCCN1CCCC1=O	-4.4	.	0.0	.	.
Cc1cccc(NC(=O)CSc2nc3c([nH]c4ccccc43)c(=O)n2-c2ccc(F)cc2)c1C	.	1.4	.	1.1	.
O=C(Nc1cccc([N+](=O)[O-])c1)Nc1cnccn1	-3.0	-1.7	1.3	37.8*	-0.8
Cc1ccc(CN2CCN(Cc3ccc(C)s3)CC2CCO)cc1 (stereo not drawn)	-2.1	-22.7	-2.9	0.8	69.3*
Cc1ccc(C(c2sc3nc(C)nn3c2O)N2CCN(C(=O)c3ccco3)CC2)cc1 (stereo not drawn)	0.4	3.0	0.2	-0.3	2.0
